Pf growth 96h: P. falciparum growth inhibition at 96 hours. P. falciparum luciferase reporter growth, 96 h. Potency, µM (top dose mostly 28.7 µM), usual class: inhibitors. 6.9% of 320,000 active. AID 504834
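Luminescence readout: decreased luciferase signal marks inhibited growth of reporter-expressing P. falciparum in infected red cells (2% hematocrit, 0.05% parasitemia final), exposed to compound two generations (96 h, 37 C, 5% CO2).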
Sm TGR block: inhibitors of Schistosoma mansoni thioredoxin glutathione reductase; Q962Y6; purified TGR, DTNB reduction, TNB absorbance 405 nm; Potency, µM (series often up to 114 µM), actives largely listed as inhibitors; 3% of 360,000 active; also: nearly all actives have a fitted effect of over 60% in size
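Kinetic colorimetric format: TGR-catalysed, NADPH-driven DTNB reduction monitored via TNB absorbance. Enzyme dispensed at 20 nM; compound exposure 15 min at room temperature before reaction start.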
Pf growth 48h: P. falciparum growth inhibition at 48 hours (one generation). AID 504832. P. falciparum luciferase growth in erythrocytes, 48 h. Potency, µM (series often up to 28.7 µM), actives largely listed as inhibitors. 5.9% of 310,000 active
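A one-generation exposure of luciferase-tagged malaria parasites in RPMI 1640/Albumax erythrocyte culture, 37 C and 5% CO2. Inhibition is inferred from decreased luminescence after adding detection reagent.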
SARS PLpro yeast: inhibitors of SARS-CoV papain-like protease in yeast; 0.19% of 330,000 active; S. cerevisiae expressing SARS-CoV PLpro, growth rescue; Potency, µM (titrated, usually from 32.9 µM), most hits filed as activators; calls by dose curve; also: nearly all actives have a fitted effect of over 55% in size
Large screens that a line does not name were inactive. Only some compounds are listed: those with a hit (about 12% of all), similar ones and a draw of the others. Unless noted, calls follow the shape of the dose curve; as a rule, active = well fitted curve in the direction sought with a large enough effect; inconclusive = small, poorly fitted or top-dose-only effect, or another doubt; inactive = no such curve, though single readings can be large; an effect the other way counts as inactive or inconclusive.

CC(C)C(=O)NCc1cc(-c2ccccc2)no1	Pf growth 96h 5.22µM
CCOc1ccccc1Nc1nnc(SCC(=O)N(C)C2CCS(=O)(=O)C2)s1 (stereo unspecified)	none (no result: Pf growth 96h, Sm TGR block, Pf growth 48h)
Cc1ccc(NC(=O)CC2SC3=NCCN3C2=O)cc1 (stereo unspecified)	Pf growth 96h inconclusive, Sm TGR block 7.9µM
CCCCCCn1c2c(c(=N)c3c1CCC3)CCC2	Pf growth 48h 0.21µM
Cc1ccc(Nc2c(-c3ccco3)nc3nc(C)cc(C)n23)cc1	Pf growth 96h inconclusive, Sm TGR block 32µM
CCC(C)(C)NC(=O)C(c1cccn1C)N(C(=O)Cn1nnc2ccccc21)c1ccc(OC)cc1OC (stereo unspecified)	Pf growth 48h 8.28µM
CCOC(=O)/C=C(C)\C=C\c1c[nH]c2ccccc12	Sm TGR block inconclusive, Pf growth 48h 13.1µM
CCOc1ccc2nc(NC3=NCN(Cc4ccco4)CN3)nc(C)c2c1	Pf growth 96h 14.7µM, Pf growth 48h inconclusive
O=C(CSc1nnc(Cc2cc(=O)[nH]c(=O)[nH]2)n1-c1ccccc1)N1CCCCC1	Pf growth 96h inconclusive (no result: Pf growth 48h)
Cc1cc(=O)oc(C)c1C(=O)NCCCN1CCN(c2ccccc2F)CC1	Pf growth 96h inconclusive, Sm TGR block 35µM
Cc1cc(NC(=O)CCC(=O)N(c2ccccc2)C(C(=O)NC2CCCC2)c2ccccc2F)no1 (stereo unspecified)	Pf growth 96h inconclusive, Pf growth 48h inconclusive
CCCN(Cc1nnc(-c2ccccc2Cl)o1)C(=O)c1ccc(C)c(S(=O)(=O)N2CCOCC2)c1	Pf growth 96h inconclusive, Pf growth 48h inconclusive, SARS PLpro yeast inconclusive
Cc1ccc(Cn2cc(S(=O)(=O)c3ccc(C(C)C)cc3)c(=O)c3cc4c(cc32)OCO4)cc1	Pf growth 96h 3.3µM, Pf growth 48h 9.3µM
COc1ccc2[nH]c(=O)c(CN(c3ccc(C)c(C)c3)S(C)(=O)=O)cc2c1	Pf growth 96h 6.6µM
OCC(CO)(CO)N=Cc1c(O)ccc2ccccc12	Pf growth 96h inconclusive
CCN1CCN(c2ncnc3c2cnn3-c2ccc(F)cc2)CC1	none (no result: Pf growth 96h, Pf growth 48h, SARS PLpro yeast)
CCC(C)NC(=O)C1CCC(=O)N(c2cc(OC)c(OC)c(OC)c2)C1c1ccc(OC)cc1 (stereo unspecified)	Pf growth 96h inconclusive, Pf growth 48h inconclusive
CCCCSc1nc2sc3c(c2c(=O)n1-c1ccc(OC)cc1)CCN(C)C3	Pf growth 96h inconclusive, Pf growth 48h 9.28µM
CCOCCCN(C)C1CCN(C(=O)c2oc3ccccc3c2NC(=O)COc2ccc(F)cc2)CC1	Pf growth 96h inconclusive, Pf growth 48h inconclusive
Cc1nc2c(C(=O)NCCc3ccc(Cl)cc3)cnn2c(C)c1Cc1ccc(F)cc1	none (no result: Pf growth 96h, Pf growth 48h, SARS PLpro yeast)
Cc1ccc(OCc2nc3ccccc3n2CCOc2ccc(Cl)cc2)cc1	none (no result: Pf growth 96h, Pf growth 48h, SARS PLpro yeast)
Cc1cc(C)nc(SCc2ccc([N+](=O)[O-])cc2)n1	none
COCCCn1c(=N)c(C(=O)NCc2cccnc2)cc2c(=O)n3cccc(C)c3nc21	none (no result: Pf growth 96h, Pf growth 48h, SARS PLpro yeast)
O=C(N/N=C/c1c(Cl)nc2ccccn2c1=O)c1cccnc1	Sm TGR block inconclusive
C=CS(=O)(=O)c1sc(Cl)c(N2CCOCC2)c1[N+](=O)[O-]	Sm TGR block 0.1µM
COc1ccc(CNC(=O)c2noc3c2CCCCC3)cc1	Pf growth 96h inconclusive
O=C(Nc1cc(S(=O)(=O)N2CCOCC2)ccc1Cl)c1cc2ccccc2o1	Pf growth 96h inconclusive, Pf growth 48h inconclusive
CCOc1ccc(S(=O)(=O)c2cc3cccc(OCC)c3oc2=O)cc1	none (no result: Pf growth 96h, Pf growth 48h, SARS PLpro yeast)
CNC(=S)N/N=C/c1ccc(-c2ccc(Cl)c([N+](=O)[O-])c2)o1	Pf growth 48h inconclusive
COc1ccc(/C=C2/C(=O)N=C(N)N2C)cc1OC	Pf growth 96h 12µM
CC1CCN(CCOCCOc2ccc(Cl)cc2Br)CC1	Pf growth 96h 6.6µM, Pf growth 48h inconclusive
Cc1ccc(-n2c(=O)c3sc4ccccc4c3n(CC(=O)NC3CCCC3)c2=O)cc1C	none (no result: Pf growth 96h, Pf growth 48h, SARS PLpro yeast)
COC(=O)C1=C(C)N(C)C(C)=C(C(=O)OC)C1c1ccc(F)c(Br)c1	Pf growth 48h 9.28µM
C/C(=N\NC(=O)c1ccc(O)cc1)c1ccc(NC(=O)Cc2ccccc2)cc1	Pf growth 96h inconclusive
C#CCOCCOCCOCCNc1nc(N2CCOCC2)nc(N2CCN(C(=O)CCCCCCCCCCNC(=O)[C@@H](CCC(=O)O)n3cc(CCCCCN)nn3)CC2)n1	Pf growth 96h inconclusive, Pf growth 48h 15µM
C=CSc1sc(Cl)c(N2CCOCC2)c1[N+](=O)[O-]	Pf growth 48h 8.3µM (no result: Sm TGR block)
CC(C)(C)P(=O)(c1ccncc1)N1CCCC1 (stereo unspecified)	Pf growth 96h 0.738µM, Pf growth 48h inconclusive
Cc1cc(=O)oc2c3c(cc(OCC(=O)NCCN4CCOCC4)c12)OC(C)(C)CC3	Pf growth 96h inconclusive, Pf growth 48h inconclusive
O=C(CN1C(=O)CC(c2ccco2)Sc2ccccc21)NCC1CCCO1 (stereo unspecified)	Sm TGR block 13µM, Pf growth 48h inconclusive
CCN(CC)CCNC(=O)c1ccc(NC(=O)c2ccc(F)cc2)cc1	Pf growth 48h inconclusive
Cc1c(CC(=O)N2CCCCC2)c(=O)oc2cc3occ(C(C)(C)C)c3cc12	none (no result: Pf growth 96h, Pf growth 48h, SARS PLpro yeast)
O=C(Nc1ccccc1)c1cc(-n2cnnc2)ccc1Cl	SARS PLpro yeast 10µM
COc1ccc(C2SCC(=O)N2c2ccc(F)cc2)cc1 (stereo unspecified)	Pf growth 96h 2.6µM
CCCCC1=CC2=CC(=O)C(C)(OC(=O)CCc3ccccc3)C(=O)C2=CO1 (stereo unspecified)	Sm TGR block 44.7µM
COC(=O)C1=C(c2ccc(Cl)c(C(F)(F)F)c2)C[C@@H]2CC[C@H]1N2C(=O)NCC1CC1	Pf growth 96h 6.57µM, Pf growth 48h 11.7µM
Cc1ccc(N2CC(c3nc(-c4ccc(Cl)cc4)no3)CC2=O)cc1F (stereo unspecified)	none (no result: Pf growth 96h, Pf growth 48h, SARS PLpro yeast)
CCNC(=S)N/N=C/c1cc(C)ccc1C	SARS PLpro yeast inconclusive
COc1ccc(CNC(=O)/C=C/c2ccco2)cc1OC	Sm TGR block 3.16µM
CC(CN1CCOCC1)C(=O)O (stereo unspecified)	Pf growth 96h 9.3µM
CCN(Cc1ccc(OC)c(F)c1)C(=O)C1CCCO1 (stereo unspecified)	none
Cc1cccc(N2CCN(C(=O)c3cc4c(=O)oc5ccccc5c4s3)CC2)c1C	none (no result: Pf growth 96h, Pf growth 48h, SARS PLpro yeast)
CCOCCCNC(=S)Nc1ccc2nc(N3CCCC3)cc(C)c2c1	Sm TGR block 50µM, Pf growth 48h 12µM
COc1cccc(Oc2nnnn2-c2ccccc2)c1	Pf growth 96h inconclusive
CCCc1ccc2oc(C(=O)N(C)Cc3ccn[nH]3)c(C)c2c1	Pf growth 96h inconclusive
O=C(c1ccccn1)N1CCCC(N2CCN(c3ccccc3)CC2)C1 (stereo unspecified)	Pf growth 96h inconclusive
COc1cccc(NC(=O)c2cnc(SCC(=O)N3CCOCC3)n(C)c2=O)c1	none (no result: Pf growth 96h, Pf growth 48h, SARS PLpro yeast)
Cc1oc(CSCCSCc2cc(C(=O)O)c(C)o2)cc1C(=O)O	Pf growth 96h 15µM, Sm TGR block inconclusive
CC[C@H](C)C(N)c1cn(C(CCCN=C(N)N)C(=O)N2CCNCC2)nn1 (stereo partly specified)	none
CCOc1cc(C(=S)N2CCCCC2)ccc1OCC(=O)NCc1ccccc1	Pf growth 96h 3.7µM (no result: Pf growth 48h)
O=C(CNC(=O)c1ccco1)NCC(=O)OCc1ccc(F)cc1	Pf growth 96h 3.29µM
